Measurements: PubChem BioAssay

Experiment: probe aXIP binding to arrayed compounds – biochemical, NeuroSMM set, 635/667 nm fluorescence, primary screen (AID 1119);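 further: probe is the protein aXip251-270 applied at 1 µg/mL to compound-printed slides; binding of probe to printed compounds measured as 667 nm fluorescence plus signal to noise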
Conditions: small-molecule microarray, higher = more signal, called active from +8 up or from −8 down

Composite Z-score, inactive:
O=C1c2ccccc2[C@](Cc2ccccc2I)(C(=O)NC2CC2)[C@H](c2ccc(CO)cc2)N1Cc1ccccc1C(F)(F)F 0.0029
Cc1ccc(C(C)CC(O)C2C=CC3C(=O)N(c4ccccc4)C(=O)C3N2Nc2ccc(C#N)cc2)o1 (centres undefined) -0.102
COc1ccc([Si](C)(C)[C@H]2[C@H](CCO)O[C@@]3(C(=O)N(Cc4ccccc4)c4ccc(N5C(=O)c6ccccc6Oc6ccccc65)cc43)[C@@H]2C)cc1 -0.216
COCCOC(=O)N1C(=O)[C@@]2(c3cc(C#CC4=CCCCC4)ccc31)[C@H](C(=O)N1CCCCCCC1)[C@H]1C(=O)O[C@H](c3ccccc3)[C@H](c3ccccc3)N1[C@@H]2c1ccc(OCCO)cc1 0.196
CC(C)[C@H]1NC(=O)[C@@]23C(=O)N[C@@H](Cc4ccccc4)C2[C@H](C)[C@@]2(C)O[C@H]2C3/C=C/C/C=C\CNC(=O)[C@H](Cc2ccccc2)NC1=O (some centres undefined) 0.167
CC(C)=CCCC(C)=CC(O)C1C=CC2C(=O)N(c3ccccc3)C(=O)C2N1Nc1ccccc1F (centres undefined) 0.0502
CC(C)C[C@@H]1NC(=O)CNC(=O)[C@@]23C(=O)N[C@@H](Cc4ccccc4)C2[C@H](C)[C@@]2(C)O[C@H]2C3/C=C/C/C=C\CNC1=O (some centres undefined) 0.692
COC(=O)[C@@]1(Cc2ccc(F)cc2)[C@H]2c3cc(C(=O)N(C)C)n(Cc4ccc(O)c(OC)c4)c3C[C@H]2CN1C(=O)c1ccccc1 -0.136
C=C(COC)C(=O)CC[C@@H](OC(=O)c1cccnc1)c1ccccc1OCCO 0.245
